The list is a sample of the results.
aSyn UTR act: Activators working through SNCA 5'UTR binding (MLPCN). alpha-synuclein 5'UTR reporter, activators screen. activity score, % (tested at 7.5 µM), hits read low. 300,000 compounds, 7.1% hits; in the data active = activity score below about -60%
Active calls of the source: *.

SMILES	aSyn UTR act
CCc1ccc(-c2ccc(SCC(=O)NCC3CCCO3)nn2)cc1 (stereo not drawn)	-94*
c1ccc(-c2ccc(-c3nc(-c4ccccn4)no3)cc2)cc1	147
Clc1ccc(Sc2cnc3ccccc3n2)cc1	-75*
CSc1cccc(NC(=O)/C=C/c2ccc(Cl)cc2)c1	-160*
Cc1nnsc1C(=O)NNc1ccc(C(C)C)cc1	-99*
CC(C)OC(=O)/C(C#N)=C/c1cn(Cc2ccccc2)c2ccccc12	75
CSc1n[nH]c(-c2ccc(C(F)(F)F)cc2)n1	-68*
CC(=O)c1cccc(OCc2cc(C(=O)N3CCSCC3)no2)c1	-152*
Cc1ccc(CSCC(=O)Nc2ccccc2F)cc1	-81*
O=C1OC(c2ccc3c(c2)OCO3)N(C(=O)c2ccc(Cl)c(Cl)c2)c2ccccc21 (stereo not drawn)	-91*
CC(C)c1ccc(NC(=O)COc2ccccc2)cc1	-124*
O=C(O)CCCc1ccc2c(c1)CCc1ccccc1-2	109
COC(=O)Cc1c(C)c2ccc(OCC(C)=O)c(C)c2oc1=O	-124*
O=C(Nc1ccc(Cl)cc1)Nc1ccc2c(c1)OCO2	-134*
Clc1ccc(-c2cc(CN3CCOCC3)no2)cc1	-148*
Cc1cccc(NC(=S)c2nc3ccccc3s2)c1	-100*
S=c1nc(-c2ccccc2)[nH]n1-c1ccccc1	-143*
Cc1cccc(C)c1Nc1nnc(SCc2nc3ccccc3s2)s1	-85*
c1ccc(-c2noc(CC3CCCCC3)n2)nc1	-69*
COc1ccc(-c2cc(C(=O)OCC(=O)NC(C)C)c3ccccc3n2)cc1	-65*
O=c1c2c(nc3c(-c4cccc(Br)c4)c[nH]n13)CCCC2	69
CCOC(=O)c1c(C)oc2c1c(C(c1ccccc1)N1CCOCC1)c(O)c1ccccc12 (stereo not drawn)	-205*
COc1ccc(CNC(=O)C2COc3ccccc3O2)cc1 (stereo not drawn)	-62*
O=C(COC(=O)c1cccc(O)c1)c1ccccc1	-69*
Cc1ccc(NC(=S)N2CCCC(O)C2)cc1 (stereo not drawn)	-63*
SMILES	aSyn UTR act
CC1(C)Cc2c(sc(NC(=O)COc3cccc4ccccc34)c2C#N)C(C)(C)N1	72
CCN(CC)c1ccc(NC(=S)NC(=O)C2CCC2)cc1	-64*
Cc1cccc(C)c1NC(=O)COC(=O)c1cccc2c1C(=O)c1ccccc1C2=O	68
CCc1ccc(-c2csc(NC(=O)Oc3ccccc3)n2)cc1	-161*
COc1ccc(-c2cc(C(=O)Nc3cccc(Cl)c3)no2)cc1	-266*
Cc1cccc(N2CCN(C(=O)CNC(=O)c3ccccc3)CC2)c1C	-81*
c1ccc(N2CCN(c3nc(-c4ccccn4)nc4ccccc34)CC2)cc1	-78*
CC1CCCN(C(=O)CSc2nc3ccccc3o2)C1 (stereo not drawn)	-99*
Cc1cccc2nc(COc3ccc(-c4ccccc4)cc3)cn12	-121*
Cc1cc(C(=O)CSc2nc3ccccc3c(=O)[nH]2)c(C)n1C	-130*
COC(=O)c1sccc1N/N=C/c1ccc(OC)c(OC)c1OC	-140*
Cc1ccc(NC(=O)c2c(C)nc3ccccn23)cc1C	-152*
CCOC(=O)COc1cccc2c(=O)n(CC(=O)NCc3ccc(F)cc3)ccc12	75
CC(C)c1nc2sc3c(NCc4ccco4)ncnc3c2c2c1COC(C)(C)C2	71
COc1ccc2nc(-c3ccccc3)[nH]c2c1	-71*
CCOC(=O)c1c(CSC(=N)N)n(-c2ccccc2)c2cc(Br)c(OC(C)=O)cc12	-71*
CCN(CC)c1ccc(NC(=O)c2ccccc2F)cc1	-411*
O=C(COc1cccc2cccnc12)Nc1ccccc1	-174*
O=C(Oc1c(CN2CCOCC2)cc(Cl)c2cccnc12)c1ccccc1Cl	105
CCn1c(C)nc2cc(C(=O)N/N=C/c3ccccc3)ccc21	-83*
O=C(N/N=C/C(Cl)=C/c1ccccc1)c1ccccn1	-66*
CC(/C=N/NC(=O)Cc1cccs1)=C\c1ccccc1	-156*
CN(C)/C=C/c1onc(-c2ccccc2Cl)c1C#N	-87*
Cc1ccc(C(=O)CN2C(=O)c3ccccc3S2(=O)=O)cc1	109
Cn1ccnc1CN1CCCCC1C(=O)Nc1ccc(Oc2cccnc2)cc1 (stereo not drawn)	-77*
SMILES	aSyn UTR act
COC(=O)c1ccc(NC(=O)c2ccc(C)cc2)o1	-75*
Cc1ccccc1C(=O)NC(=S)Nc1ncccn1	-66*
O=C(Nc1cc(-c2ccccc2)[nH]n1)c1ccccc1F	-207*
CCOC(=O)c1sc(NC(=O)Nc2ccc(Cl)cc2)nc1C	-175*
COc1ccc(C2C=C(C)Nc3ncnn32)cc1 (stereo not drawn)	-154*
C=CCN(CC=C)C(=O)C1CCN(Cc2ccc(OCc3ccccc3)cc2)CC1	-97*
COc1cccc(C(=O)Oc2ccccc2/C=C\C(=O)c2cc3ccccc3o2)c1	-192*
O=C(c1cc2cc(Br)ccc2o1)N1CCOCC1	-85*
CCCc1ccc(OCc2ccc(C(=O)N3CCSCC3)o2)cc1	-148*
CC(C)(C)c1ccc(OCC(=O)O/N=C(\N)c2ccncc2)cc1	-77*
Cc1ccc(-c2cn(-c3ccccc3)c(SCC(=O)NC3CCS(=O)(=O)C3)n2)cc1C (stereo not drawn)	-143*
Clc1cccc(CSc2ccc(-c3ccco3)nn2)c1	-84*
Cc1cc(NC(=O)COc2ccccc2)ccc1Cl	-96*
CCCn1c(C)cc(C(=O)CSc2nc3ccccc3c(=O)n2Cc2ccco2)c1C	-219*
Cc1ccc(C(=O)NCC(=O)NC23CC4CC(CC(C4)C2)C3)cc1	-76*
Cc1cccc2c1OCC/C2=N\NC(=O)COc1ccccc1	-86*
CC(C)Sc1nnc(-c2c[nH]c3ccccc23)n1C	-111*
Cc1ccc(-c2nc3ccccc3[nH]2)cc1NC(=S)NC(=O)c1ccccc1Br	-67*
COc1ccc(OC)c(NC(=O)c2cc3sccc3n2C)c1	-93*
C/C(=N\NC(=O)c1c([N+](=O)[O-])c(C)nn1C)c1ccc(NC(=O)c2ccc(C)o2)cc1	-104*
Nc1cccc(-c2nc3ccc(C(=O)c4ccccc4)cc3[nH]2)c1	-276*
CCN(CC)c1ccc(/C=N/NC(=O)OC(C)(C)C)cc1	-153*
Cc1ccc2nc(-c3cccc(NC(=O)c4ccc5c(c4)OCCO5)c3)oc2c1	-87*
CCc1ccc(-c2nc(CSCC(=O)N3CCN(c4ccccn4)CC3)c(C)o2)cc1	82
Cc1cccc(-n2ncc3c(NCc4ccccn4)ncnc32)c1	-113*
SMILES	aSyn UTR act
O=C(Nc1ccc(N2CCOCC2)cc1)c1ccc([N+](=O)[O-])o1	-103*
CC(=O)c1ccc(NC(=O)C(C)OC(=O)c2ccc3c(c2)nc(C)n3-c2ccccc2)cc1 (stereo not drawn)	-91*
O=C(COc1ccc(Cl)cc1Cl)Nc1cccnc1	-122*
COc1ccc(NC(=O)c2cc(-c3ccccc3Cl)on2)cc1OC	-96*
Cc1cc(NC(=O)c2ccccc2[N+](=O)[O-])ccc1Br	-130*
CC(=O)c1cccc(NC(=O)NCc2ccccn2)c1	-167*
O=C(Nc1ccc2c(c1)OCCO2)c1cnc2n(c1=O)CCS2	-75*
CSc1ccccc1-c1nnc(-c2ccc(Cl)cc2Cl)o1	-109*
O=C(Nc1nnc(Cc2ccccc2)s1)c1ccccc1	-160*
